The values that follow come from PubChem BioAssay (Tox21).

Molecules are shown by their SMILES. Results filed as inconclusive are left out. Some compounds were tested as several samples or in several runs, with calls that do not always agree. Activity calls are given as the source filed them. Unless noted, calls follow the shape of the full dose curve.

Test [1] is described as follows: Nuclear factor erythroid 2-related factor 2/antioxidant responsive element (Nrf2/ARE) small molecule agonists: luciferase reporter gene qHTS assay in human keratinocytes (AID 1919969). Also: nearly all actives have a fitted effect of over 35% in size.
The target of test [2] is Gonadotropin-releasing hormone receptor (Homo sapiens) (UniProt P30968). Briefly: Human gonadotropin-releasing hormone receptor (GnRHR) small molecule agonists, calcium flux assay in GnRHR-HEK293 cells (AID 1920063). Also: nearly all actives have a fitted effect of over 35% in size. Put shortly: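 Stable human GnRHR HEK293 line. 18 h plating, then calcium dye for 1 h at 37 C. Agonist-mode compound addition from DMSO stocks; fluorescence monitored 3 min.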
Gonadotropin-releasing hormone receptor (Homo sapiens), sequence (P30968 whole entry, looked up): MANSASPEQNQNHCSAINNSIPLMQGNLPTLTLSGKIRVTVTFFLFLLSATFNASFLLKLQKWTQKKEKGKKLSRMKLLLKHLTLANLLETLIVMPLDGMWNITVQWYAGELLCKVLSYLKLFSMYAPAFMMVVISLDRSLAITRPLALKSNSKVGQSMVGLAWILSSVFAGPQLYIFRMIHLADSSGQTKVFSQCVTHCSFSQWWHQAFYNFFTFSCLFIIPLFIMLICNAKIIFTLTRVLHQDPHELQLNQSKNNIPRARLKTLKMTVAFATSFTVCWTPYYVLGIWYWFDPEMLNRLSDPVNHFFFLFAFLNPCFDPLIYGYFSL

Test [3] can be described thus: G protein-coupled receptor (GPCR) small molecule agonists, calcium flux assay: HEK293 wild type cell line counter screen (AID 1920065). Put shortly: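 Following 18 h incubation at 37 C/5% CO2, plates got calcium dye for 1 h; compounds, ATP or DMSO were then pinned in and fluorescence followed kinetically (480/540 nm).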
Test [4] in a line: p53 small molecule agonists, cell-based qHTS assay with human liver microsomes (AID 1963577). In outline:
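Fluorescence of the beta-lactamase reporter in p53RE-bla cells, detected with LiveBLAzer substrate (2 h, room temperature, dark), served as the read-out after 16 h compound exposure at 37 C with human liver microsomes and NADPH, each 0.5 mg/mL final.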

Test [5] can be described thus: p53 small molecule agonists, cell-based qHTS assay with rat liver microsomes (AID 1963578). Put shortly:
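Cells carrying a p53 response element–beta-lactamase reporter were plated and rested 5 h, then dosed with compound in DMSO plus rat liver microsomes and NADPH, each at 0.5 mg/mL final. After 16 h at 37 C, LiveBLAzer substrate was added for 2 h.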

Test [6] can be described thus: p53 small molecule agonists, cell-based qHTS assay with human liver microsomes: qHTS cell viability counter screen (AID 1963579). Also: nearly all actives have a fitted effect of over 45% in size. In outline: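 Cytotoxicity counter screen: p53RE-bla, 4,000 cells/well; 5 h settle, 37 C/5% CO2; cpd + HLM 0.5 mg/mL + NADPH 0.5 mg/mL (final); 16 h, 37 C; CellTiter-Glo, 30 min RT, luminescence.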
A short description of test [7]: p53 small molecule agonists, cell-based qHTS assay: qHTS cell viability counter screen (AID 1963581). Also: nearly all actives have a fitted effect of over 45% in size. Also: potency is read from the fitted curve at half-maximal effect. In outline:
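qHTS counter screen: 16 h compound exposure at 37 C of p53RE-bla HCT-116 cells (4,000 per well, seeded 5 h prior), cell viability by ATP luminescence.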

The nature of test [8]: p53 small molecule agonists, cell-based qHTS assay (AID 1963582; active = well fitted activation curve with a large enough effect in the signal ratio in the repeat runs, not every such curve was filed as active; the % refers to the signal ratio). In outline: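 Measured: fluorescence from cleaved LiveBLAzer substrate. System: p53RE-bla cells, 16 h compound treatment at 37 C, 2 h substrate step at room temperature.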
Test [9] concerns the target 5-hydroxytryptamine receptor 2A (Homo sapiens) (UniProt P28223). Kind of test: 5-hydroxytryptamine receptor 2A (HTR2A) small molecule antagonists, cell-based qHTS assay (AID 1963586). Also: nearly all actives have a fitted effect of over 45% in size. Also: potency is read from the fitted curve at half-maximal effect. Put shortly: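 CHO cells stably expressing human HTR2A were plated for 18 h at 37 C, then loaded with calcium dye for 1 h. Compounds were preincubated 5 min at room temperature before DOI (4 nM solution) was added. Kinetic fluorescence was read for 3 min.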

The target is the same in test [10]. Briefly: 5-hydroxytryptamine receptor 2A (HTR2A) small molecule agonists, cell-based qHTS assay (AID 1963587). Also: nearly all actives have a fitted effect of over 30% in size. In outline: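 HTR2A-CHO cells, plated 18 h at 37 C/5% CO2, dye-loaded 1 h at 37 C; compounds in DMSO added by pin tool (agonist mode). Intracellular calcium flux read as kinetic fluorescence on FDSS over 2 min at 1 s intervals.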
In test [11] the target is Muscarinic acetylcholine receptor M1 (Homo sapiens) (UniProt P11229). Briefly: Cholinergic receptor muscarinic 1 (CHRM1) small molecule antagonists, cell-based qHTS assay (AID 1963588). Also: nearly all actives have a fitted effect of over 40% in size. In outline:
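Compounds were tested at 15 concentrations in three independent runs. Dye-loaded CHRM1-CHO cells were exposed 5 min at room temperature before stimulation by acetylcholine added at 50nM. Intracellular calcium was read kinetically on FDSS for 3 min.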

For test [12] the target is unchanged. Kind of test: Cholinergic receptor muscarinic 1 (CHRM1) small molecule agonists, cell-based qHTS assay (AID 1963589). Also: nearly all actives have a fitted effect of over 35% in size. In outline:
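Kinetic fluorescence (1 s intervals) of calcium-sensitive dye in human M1 CHO cells after compound addition; cells pre-incubated 18 h at 37 C/5% CO2 and dye-loaded 1 h.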

Test [13] in a line: cAMP Responsive Elements (CRE) small molecule agonists, cell-based qHTS assay (AID 1963590). In outline:
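Test agents in DMSO were incubated 3 h at 37 C/5% CO2 with CRE-bla HEK 293T cells seeded 18 h earlier; LiveBLAzer B/G FRET substrate was added and read after 2 h at room temperature.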

Test [14] is described as follows: cAMP Responsive Elements (CRE) small molecule antagonists, cell-based qHTS assay (AID 1963591; active = well fitted inhibition curve with a large enough effect in the signal ratio in the repeat runs, not every such curve was filed as active; the % refers to the signal ratio). In outline: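 Reporter line CRE-bla HEK 293T in dialyzed-FBS DMEM; cells preincubated 18 h, treated 3 h with compound plus NKH477 (0.25 uM final); LiveBLAzer FRET, 2 h RT.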
Test [15] addresses Beta-2 adrenergic receptor (Homo sapiens) (UniProt P07550). Briefly: Adrenergic beta2 receptor (ADRB2) small molecule antagonists, cell-based qHTS assay (AID 1963592). Also: nearly all actives have a fitted effect of over 50% in size. Also: potency is read from the fitted curve at half-maximal effect. As to activity change, negative = inhibition: series mostly up to about 92 µM. Put shortly:
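Assay format: CHO-ADRB2 cells, 18-20hr seeding at 37C/5% CO2, then compound plus 1nM isoproterenol agonist mix for 0.5hr RT. Homogeneous time-resolved fluorescence cAMP detection after 1hr, expressed as 665/615 nm ratio.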

Test [16] shares this target. Kind of test: Adrenergic beta2 receptor (ADRB2) small molecule agonists, cell-based qHTS assay (AID 1963593).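 Also: CHO cells stably overexpressing human ADRB2.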 In outline: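 CHO cells stably over-expressing ADRB2 were plated overnight at 37C, then dosed with compounds plus a stimulation mix containing 100uM IBMX and 25uM Ro-20-1724 for 0.5hr at room temperature. cAMP was measured by HTRF competition, 1hr.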
Test [17] has as its target D(2) dopamine receptor (Homo sapiens) (UniProt P14416). Kind of test: Dopamine D2 receptor (DRD2) small molecule agonists, cell-based qHTS assay (AID 1963594). Also: nearly all actives have a fitted effect of over 35% in size. Put shortly:
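HEK293 cells stably expressing DRD2 were cultured 24 h at 37 C, then given Ro20-1724 (0.1 mM final) and compounds for 10 min at room temperature. NKH477 (200nM) was then added for 30 min. cAMP was read by HTRF.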

The target is the same in test [18]. Briefly: Dopamine D2 receptor (DRD2) small molecule antagonists, cell-based qHTS assay (AID 1963595; active = well fitted inhibition curve with a large enough effect in the signal ratio in the repeat runs, with a control signal flat; the % refers to the signal ratio). Put shortly:
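Human DRD2 antagonist qHTS measuring cAMP by HTRF. The cells are exposed to compound for 10 min, then to NKH477 (200 nM) and quinpirole (12 nM) for 30 min at RT, with Ro20-1724 (0.1 mM) present throughout.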

The target in test [19] is KiSS-1 receptor (Homo sapiens) (UniProt Q969F8). Kind of test: Human kisspeptin (KISS1R) small molecule agonists, calcium flux assay in KISS1R-HEK293 cells (AID 1920064; active = well fitted activation curve with a large enough effect in the repeat runs). Put shortly: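 After overnight (18 h) culture at 37 C/5% CO2, human KISS1R-HEK293 cells received calcium dye for 1 h, then test compound; emission at 540 nm (excitation 480 nm) was tracked for 3 min.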
KiSS-1 receptor (Homo sapiens), sequence (Q969F8 whole entry, looked up): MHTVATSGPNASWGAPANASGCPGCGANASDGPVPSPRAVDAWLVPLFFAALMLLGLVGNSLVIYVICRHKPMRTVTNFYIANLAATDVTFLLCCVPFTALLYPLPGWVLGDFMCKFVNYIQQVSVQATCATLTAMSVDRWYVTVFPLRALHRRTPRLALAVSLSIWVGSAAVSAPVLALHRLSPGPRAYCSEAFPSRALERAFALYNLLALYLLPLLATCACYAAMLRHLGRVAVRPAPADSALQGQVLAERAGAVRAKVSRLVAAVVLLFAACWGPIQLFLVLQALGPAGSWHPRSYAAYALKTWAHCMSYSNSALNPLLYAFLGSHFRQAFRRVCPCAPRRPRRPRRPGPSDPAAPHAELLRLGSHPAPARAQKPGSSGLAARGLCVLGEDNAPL

The nature of test [20]: p53 small molecule agonists, cell-based qHTS assay with rat liver microsomes: qHTS cell viability counter screen (AID 1963580). Also: nearly all actives have a fitted effect of over 45% in size. Also: potency is read from the fitted curve at half-maximal effect. Put shortly:
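Counter screen for cytotoxicity under metabolic activation: rat liver microsomes and NADPH, 0.5 mg/mL final each, added with compounds to p53RE-bla HCT-116 cells; 16 h at 37 C, then ATP luminescence read.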
% is scaled to controls: 0 for no effect and ±100 for the full control effect.

D(2) dopamine receptor (Homo sapiens), sequence (P14416 whole entry, looked up): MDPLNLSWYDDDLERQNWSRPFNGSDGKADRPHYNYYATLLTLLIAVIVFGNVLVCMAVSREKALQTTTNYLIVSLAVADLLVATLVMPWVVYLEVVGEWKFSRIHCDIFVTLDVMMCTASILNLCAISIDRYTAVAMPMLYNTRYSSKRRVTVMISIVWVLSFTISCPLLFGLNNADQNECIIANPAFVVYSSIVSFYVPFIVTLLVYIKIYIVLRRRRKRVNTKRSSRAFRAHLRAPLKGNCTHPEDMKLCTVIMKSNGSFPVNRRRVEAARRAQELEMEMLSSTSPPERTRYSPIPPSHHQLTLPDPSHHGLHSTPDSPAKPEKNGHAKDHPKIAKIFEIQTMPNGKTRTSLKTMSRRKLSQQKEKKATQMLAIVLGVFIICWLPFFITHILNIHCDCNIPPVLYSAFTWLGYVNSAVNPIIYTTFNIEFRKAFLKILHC
Muscarinic acetylcholine receptor M1 (Homo sapiens), sequence (P11229 whole entry, looked up): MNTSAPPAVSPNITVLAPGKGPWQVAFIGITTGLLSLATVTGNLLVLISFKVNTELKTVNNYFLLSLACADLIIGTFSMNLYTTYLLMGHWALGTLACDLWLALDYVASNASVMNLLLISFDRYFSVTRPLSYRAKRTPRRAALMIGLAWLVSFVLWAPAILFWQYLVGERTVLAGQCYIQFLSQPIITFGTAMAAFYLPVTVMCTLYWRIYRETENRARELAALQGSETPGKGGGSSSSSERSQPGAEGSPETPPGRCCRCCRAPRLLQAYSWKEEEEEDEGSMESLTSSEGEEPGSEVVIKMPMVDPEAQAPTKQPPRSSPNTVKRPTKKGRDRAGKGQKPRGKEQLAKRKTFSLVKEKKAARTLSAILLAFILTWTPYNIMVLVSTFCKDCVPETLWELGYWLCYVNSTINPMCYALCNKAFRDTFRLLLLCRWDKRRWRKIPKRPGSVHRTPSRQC
5-hydroxytryptamine receptor 2A (Homo sapiens), sequence (P28223 whole entry, looked up): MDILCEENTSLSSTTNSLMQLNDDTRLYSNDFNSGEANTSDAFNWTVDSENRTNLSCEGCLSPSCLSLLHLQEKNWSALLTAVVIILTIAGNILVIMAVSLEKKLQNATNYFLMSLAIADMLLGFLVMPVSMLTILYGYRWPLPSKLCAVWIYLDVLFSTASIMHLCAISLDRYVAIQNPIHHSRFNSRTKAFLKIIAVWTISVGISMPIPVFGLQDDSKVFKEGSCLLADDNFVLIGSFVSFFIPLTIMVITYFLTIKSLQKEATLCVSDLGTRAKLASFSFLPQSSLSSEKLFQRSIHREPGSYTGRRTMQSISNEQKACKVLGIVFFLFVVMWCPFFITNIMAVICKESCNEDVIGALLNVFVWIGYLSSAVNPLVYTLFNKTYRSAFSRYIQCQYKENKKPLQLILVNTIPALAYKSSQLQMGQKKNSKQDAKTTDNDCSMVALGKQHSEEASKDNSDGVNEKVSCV
Beta-2 adrenergic receptor (Homo sapiens), sequence (P07550 whole entry, looked up): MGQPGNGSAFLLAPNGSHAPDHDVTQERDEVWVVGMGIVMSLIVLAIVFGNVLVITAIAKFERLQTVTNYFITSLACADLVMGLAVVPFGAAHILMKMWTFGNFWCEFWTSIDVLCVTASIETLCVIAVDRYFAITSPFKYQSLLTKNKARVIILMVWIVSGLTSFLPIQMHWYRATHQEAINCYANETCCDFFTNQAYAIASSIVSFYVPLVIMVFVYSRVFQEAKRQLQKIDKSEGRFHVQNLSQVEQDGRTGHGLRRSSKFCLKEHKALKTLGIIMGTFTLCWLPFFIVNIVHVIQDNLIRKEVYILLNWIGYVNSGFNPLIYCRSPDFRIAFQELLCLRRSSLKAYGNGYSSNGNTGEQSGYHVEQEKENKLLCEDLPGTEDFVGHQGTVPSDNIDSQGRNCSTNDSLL

`CCCCCCCC/C=C\CCCCCCCC(=O)OCCCC`: in [1], the activity, positive = activation was 8.08% [at 19 µM] (inactive). In addition, the activity change in [2] was 1.13% [at 11.8 µM, stronger effect = higher value] (inactive). Moreover, the activation in test [3] is 0.0792% [at 11.8 µM] (inactive); in test [4], -3.86% [at 13.5 µM] (inactive); in test [5] it was -0.57% [at 13.6 µM] (inactive); in test [8] it was -0.177% [at 13.5 µM] (inactive); in [10], 5.55% [at 15.9 µM] (inactive); in test [12], -0.0084% [at 15.8 µM] (inactive). Moreover, the figures for the activation in test [13], in test [16] and in test [17] were 0.955% [at 19 µM] (inactive), 25.8% [at 19 µM] (inactive) and -5.29% [at 19 µM] (inactive), respectively. Besides, the activity change, negative = cytotoxicity in test [6] is 0.909% [at 13.5 µM] (inactive); in [7], 6.46% [at 13.5 µM] (inactive). In addition, the activity, negative = inhibition is -6.13% [at 12.7 µM] (inactive) in test [9] and 5.7% [at 12.6 µM] (inactive) in test [11]. For the same molecule, the activity change, negative = inhibition in test [14] was -13.9% [at 18.9 µM] (inactive); in test [15], -2.11% [at 19 µM] (inactive); in [18] it was -12.5% [at 18.9 µM] (inactive).

Regarding `O=c1n(CCCN2CCN(c3cccc(Cl)c3)CC2)nc2ccccn12`, the Potency entry in test [2], in [19], in test [3], in test [5], in test [6] and in test [20] was “inactive” throughout. Also, the Potency result in [7], in [8], in test [13], in test [14], in test [15] and in [17] was “inactive” throughout.

On to `CC(C)CCCCCOC(=O)CS`, for which the Potency entry in test [1], in test [2], in test [3], in test [4], in test [5] and in test [6] was “inactive” each time. In addition, the Potency entry in test [20], in [7], in test [8], in test [10], in test [11] and in test [13] was “inactive” each time. In addition, the Potency result in test [14], in [15], in test [16], in test [17] and in test [18] was “inactive” throughout. Besides, the Potency in test [9] was 1.88 µM (active).

Consider `Nc1cc(=O)[nH]c(N)n1`, for which the Potency entry in [1], in [2], in test [19], in [4], in test [5] and in test [6] was “inactive” each time. For the same molecule, the Potency entry in test [20], in test [7], in test [8], in test [9], in test [10] and in test [11] was “inactive” throughout. For the same molecule, the Potency result in test [12], in [13], in [14], in [15], in [17] and in [18] was “inactive” each time.

For `COc1ccc(CCN2CCC(Nc3nc4ccccc4n3Cc3ccc(F)cc3)CC2)cc1`, the Potency entry in test [2], in test [19], in test [3], in test [4], in [5] and in test [8] was “inactive” each time. The Potency entry in test [17] is “inactive”. In addition, the Potency in test [20] was 26.3 µM (active) and inactive; in test [7] it was 13.2 µM (active); in test [15], 55.7 µM (active) and inactive.

In the case of `CCCC/C=C\CCCCCCCCCC=O`, the Potency entry in [2], in [19], in test [3], in test [4], in test [5] and in test [20] was “inactive” in each case. For the same molecule, the Potency entry in test [7], in test [8], in test [9], in test [10], in test [11] and in test [12] was “inactive” throughout. Also, the Potency result in test [13], in test [15], in [16], in test [17] and in [18] was “inactive” in each case.

For the molecule `C[C@]12CC[C@@H]3c4ccc(O)cc4CC[C@H]3[C@@H]1CCC2=O`, the Potency result in test [2], in [19], in test [3], in test [6], in test [20] and in [7] was “inactive” each time. Also, the Potency entry in [14], in [15], in [17] and in test [18] was “inactive” in each case.
